For 17 sequences, sensor-assay potency score (higher = more potent) results are on record in the OligoGym collection.
Note: reference of the scale not given here.

The target in one assay is ARF4. The experiment in a line: pooled miR-30 sensor sort-seq; sequence = guide strand. As to conditions: shRNA.
In turn, AATTTTGTTGTAACAAGCCTAG returned a sensor-assay potency score (higher = more potent) of -0.535.

Take TTCCACATTAAAACCAATGGTA: the sensor-assay potency score (higher = more potent) was -0.547.

For the sequence TTTATCTGTCATTTCACTGATG, the sensor-assay potency score (higher = more potent) is -0.303.

TTATCAAACATGTCCTTGGTTA came in with a sensor-assay potency score (higher = more potent) of -0.479.

Sequence TACCACAAAAATAAGACCCTGG gave a sensor-assay potency score (higher = more potent) of 0.855.

For the next assay, the target named is ARHGAP18. The assay is described as above. The following applies: shRNA.
In turn, TTCTATCCAATAGTCTTCCATA returned a sensor-assay potency score (higher = more potent) of -1.16.

Turning to TTTCTTTTGATTCTCTCTGTTG, the sensor-assay potency score (higher = more potent) is -0.646.

TTGGTTTACAATAAACTTGGGA had a sensor-assay potency score (higher = more potent) of 0.294.

In turn, TTATTTACACTCTTGACTCAGC had a sensor-assay potency score (higher = more potent) of -0.0105.

In turn, TTTATTTACACTCTTGACTCAG showed a sensor-assay potency score (higher = more potent) of 0.18.

As for ATTTGTACTCTTATCTTGCTTT, the sensor-assay potency score (higher = more potent) turned out to be 0.153.

The sequence TTTGCTTCTAGTTCTTGGCAAA had a sensor-assay potency score (higher = more potent) of -1.24.

In the case of TTCTCCTTTCTTGAGAGTCTGG, the sensor-assay potency score (higher = more potent) was -0.587.

On to TTCTCCATAACTTTGATGGTGG, for which the sensor-assay potency score (higher = more potent) is -0.384.

Sequence TTGCACTCGAATCACTCCCTGA displayed a sensor-assay potency score (higher = more potent) of -0.442.

With TTTGACAACAACCACCTCTTGA, the sensor-assay potency score (higher = more potent) amounted to 0.34.

Take TAAAAACACAATGCTTTCCTGT: the sensor-assay potency score (higher = more potent) is 0.106.
